An excerpt weighted towards active compounds, which were near 2.4% of everything screened.
FEN1 inhibitor = human FEN1 inhibition; P39748; Recombinant FEN1 flap cleavage, fluorescence, 15 min; Potency, µM (top dose mostly 114 µM), inactives show top-dose activity change, negative = inhibition, hits mostly inhibitors; actives 0.35% (n = 390,000); further: on the % scale 0 is the no-effect control and ±100 the full control effect; nearly all actives have a fitted effect of over 65% in size
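Enzyme 10 nM, 15 min RT preincubation with compound; start with substrate 50 nM final; reads at 0 and 15 min; qHTS titration, four-parameter Hill fit.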
Pol beta inh = blocks human DNA polymerase beta activity | P06746 | Pol beta primer extension/strand displacement, fluorescence kinetic | Potency, µM (doses to about 114 µM), without a hit: at the highest dose activity change, negative = inhibition, actives largely listed as inhibitors | actives 1.3% (n = 340,000); further: on the % scale 0 is the no-effect control and ±100 the full control effect
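Pol beta (10 nM) was preincubated with compound for 15 min at room temperature. The reaction was then started with 50 nM substrate and read immediately and after a further 10 min at room temperature.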
POLK inh = inhibitors of human DNA polymerase kappa. Q9UBT6. purified Pol kappa, fluorescent DNA synthesis assay, 10 min. Potency, µM (titrated, usually from 107 µM), for inactives: at the top dose activity, negative = inhibition, hits mostly inhibitors. actives 0.53% (n = 400,000). AID 588579; further: on the % scale 0 is the no-effect control and ±100 the full control effect
Target sequence (Q9UBT6 whole entry, looked up): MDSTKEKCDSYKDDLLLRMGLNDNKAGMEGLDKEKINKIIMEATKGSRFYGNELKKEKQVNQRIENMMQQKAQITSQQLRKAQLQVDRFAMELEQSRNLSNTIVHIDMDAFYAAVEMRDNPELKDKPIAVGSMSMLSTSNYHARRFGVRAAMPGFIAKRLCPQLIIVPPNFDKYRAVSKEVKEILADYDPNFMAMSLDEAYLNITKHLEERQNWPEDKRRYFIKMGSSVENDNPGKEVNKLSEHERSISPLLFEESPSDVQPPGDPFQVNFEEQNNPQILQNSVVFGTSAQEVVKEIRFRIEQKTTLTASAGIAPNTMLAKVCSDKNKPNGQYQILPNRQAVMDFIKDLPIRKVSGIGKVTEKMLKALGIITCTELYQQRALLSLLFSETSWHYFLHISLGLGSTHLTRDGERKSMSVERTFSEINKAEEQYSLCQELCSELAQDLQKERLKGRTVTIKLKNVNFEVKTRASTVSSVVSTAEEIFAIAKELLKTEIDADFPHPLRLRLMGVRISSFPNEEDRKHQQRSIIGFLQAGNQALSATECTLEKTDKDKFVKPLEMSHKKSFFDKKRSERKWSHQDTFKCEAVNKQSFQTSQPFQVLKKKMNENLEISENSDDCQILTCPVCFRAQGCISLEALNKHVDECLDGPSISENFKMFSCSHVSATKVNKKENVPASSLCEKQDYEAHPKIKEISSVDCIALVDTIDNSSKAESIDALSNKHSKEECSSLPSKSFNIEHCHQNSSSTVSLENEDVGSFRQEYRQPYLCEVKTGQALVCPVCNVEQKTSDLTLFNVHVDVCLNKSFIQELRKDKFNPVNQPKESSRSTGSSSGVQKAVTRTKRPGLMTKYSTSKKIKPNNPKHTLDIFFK
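Kinetic fluorescence readout at 0 and 10 min followed reaction start with substrate at 50 nM final. Beforehand, enzyme (10 nM Pol kappa) stood 15 min with compound at room temperature; buffer-only wells were negative controls.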
Pol eta inh = inhibitors of human DNA polymerase eta; Q9Y253; recombinant Pol eta, fluorescent DNA replication assay; Potency, µM (titrated, usually from 114 µM), for the others: at the highest dose activity change, negative = inhibition, hits mostly inhibitors; actives 1.2% (n = 390,000); AID 588591; further: on the % scale 0 is the no-effect control and ±100 the full control effect
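Pol eta (10 nM) was preincubated with compounds for 15 min at room temperature, after which fluorescent replication substrate (50 nM final) was added to start the reaction. Fluorescence was read kinetically at 0 and 10 min.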
WRN inhibitor = WRN helicase (human) inhibition | Q14191 | WRN helicase unwinding, fluorescent forked duplex, kinetic | Potency, µM (top dose mostly 114 µM), without a hit: at the highest dose activity change, negative = inhibition, most hits filed as inhibitors | actives 0.46% (n = 360,000); further: on the % scale 0 is the no-effect control and ±100 the full control effect; nearly all actives have a fitted effect of over 55% in size
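WRN at 20 nM final preincubated with compound 15 min at room temperature; reaction started with 100 nM fluorophore/quencher forked duplex oligonucleotide and 2 mM ATP final. Unwinding followed kinetically by red fluorescence (ex 525, em 598 nm).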
Pol iota inh = inhibitors of human DNA polymerase iota. Q9UNA4. Pol iota fluorescent replication assay, 10 min. Potency, µM (titrated, usually from 115 µM), for inactives: top-dose activity, negative = inhibition, actives largely listed as inhibitors. actives 1% (n = 390,000). AID 588590
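Pol iota at 10 nM preincubated 15 min with compounds at room temperature; reaction started with fluorescent substrate, 50 nM final. Fluorescence read kinetically at 0 and 10 min; buffer-only wells as negative control.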
An asterisk follows results filed as active; ? = inconclusive; · = not tested or not shown; [ ] = remark or other dose. The call rests on the fitted dose curve; in most records, active means well fitted curve in the direction sought with a large enough effect; inconclusive means small, poorly fitted or top-dose-only effect, or another doubt; inactive means no such curve, though single readings can be large; an effect the other way counts as inactive or inconclusive. Potency means the concentration at half of the fitted maximal effect.

SMILES	FEN1 inhibitor	Pol beta inh	POLK inh	Pol eta inh	WRN inhibitor	Pol iota inh
O=C1NNC(c2ccccc2)=N/C1=C\c1ccco1	-3%	10µM*	-41%	?	-27%	?
CCc1ccc(NS(=O)(=O)c2cc(OC)ccc2OC)cc1	4%	-2%	-9%[60.1 µM]	-19%	-4%	20%
CC1(OC(=O)CCc2ccccc2)C(=O)C=C2C=C(c3ccsc3)OC=C2C1=O (centres undefined)	·	45µM*	·	·	·	·
COC(=O)c1ccc2c(c1)C(C)(C)C(/C=C/c1ccc(OC)c(OC)c1OC)=[N+]2C	?	?	?	-3%	50µM*	?
CCc1ccc(OCC(=O)NNC(=S)NC(=O)C2CC2)c(Br)c1	-10%	17%	-11%	-10%	-8%	36%
COc1ccc(Cc2nc3ccc(S(=O)(=O)N4CCOCC4)cc3[nH]2)cc1	-11%	23%	-8%	-1%	-4%	79µM*
Cc1ccc(C2C(C#N)=C(N)Oc3n[nH]c(-c4cccnc4)c32)o1 (centres undefined)	0%	9%	7%	-9%	2%	28µM*
CCOC(=O)c1sc(NC(=O)c2cccs2)nc1C	-10%	0%	-11%	-9%	-8%	4%
O=c1c2ccccc2oc2cc(OCc3cccc(F)c3)cc(O)c12	-2%	22µM*	?	-1%	-22%	?
Nc1ccc(O)c(-c2nc3ccccc3s2)c1	-8%	7.9µM*	?	?	-16%	?
C=C1C(=O)C23C(O)C1CCC2C12CCCC(C)(COC(C)=O)C1C(O)C3(O)OC2 (centres undefined)	-15%	·	-4%	1%	18µM*	-3%
OCC[C@H]1C[C@H](O)[C@@H](O)[C@@]2(OCc3ccccc32)O1	-13%	·	-18%	-14%	-12%	9%
CCn1c(=O)c2ccccc2n2c(SCC(=O)NCc3cccs3)nnc12	6%	18%	-4%	-10%	-2%	-23%
CCCCCCC[n+]1ccc(C)c2ccccc21	3%	·	-5%	·	·	22%
COc1ccc(CNC(=O)C[C@H]2C[C@H](C(=O)N3CCCCC3)[C@@]3(C)c4[nH]c5ccc(Cl)cc5c4CCN3C2=O)cc1OC	-23%	·	0%	-25%	-4%	27%
O=C(Cn1nnc(-c2ccc(CN3CCOCC3)cc2)n1)N1CCCc2ccccc21	-17%	-8%	1%	-9%	4%	0%
COc1ccccc1NC(=O)CCN1CCC(C(N)=O)CC1	24%	-2%	5%	-3%	·	2%
CN(C(=S)NC(=O)c1ccc(F)cc1)C1CCCCC1	20%	-21%	-1%	-1%	7%	-6%
CCOC(=O)CN1C(=O)S/C(=C/c2ccc(OC)c([N+](=O)[O-])c2)C1=O	-1%	1%	-1%	-19%	-6%	20%
CCCc1nc(SCC(=O)NNC(=O)c2ccc(OC)cc2)c2ccccc2n1	-4%	2%	-1%	35%	-1%	?
O=C(c1ccco1)[C@@H]1[C@@H]2C(=O)N(c3ccccc3)C(=O)[C@@H]2C2c3ccccc3C=CN21 (some centres undefined)	-18%	36%	-13%	?	-14%	13µM*
Cc1ccc2nc(-c3ccccc3)nc(SC(C)C(=O)NCc3cccs3)c2c1 (centres undefined)	·	11%	·	·	·	·
O=[N+]([O-])c1cccc(CNC2CCCCCC2)c1	-2%	28µM*	0%	-11%	10%	122%
Cc1noc(C)c1C(=O)OCC(=O)Nc1ncc(Cl)c(C)c1Cl	-1%	·	-18%	20µM*	-10%[11.6 µM]	?
CC(=O)C1=C(O)C(=O)N(c2ccccn2)C1c1ccccc1[N+](=O)[O-] (centres undefined)	3%	2%	8%	-3%	71µM*	11%
SMILES	FEN1 inhibitor	Pol beta inh	POLK inh	Pol eta inh	WRN inhibitor	Pol iota inh
CC1(OC(=O)c2ccco2)C(=O)C=C2C=C(C3CC3)OC=C2C1=O (centres undefined)	?	·	79µM*	45µM*	?	?
COc1ccc(N2CCN(c3ncccc3C#N)CC2)cc1	0%	21%	-12%	-10%	1%	-14%
Cc1ccc(NC(=O)CS(=O)CC(=O)NC(C)CCc2ccco2)cc1Cl (centres undefined)	3%	32µM*	-29%	?	-14%	-39%
O=c1c(O)c(-c2ccc(O)c(O)c2)oc2c(OC3OC(CO)C(O)C(O)C3O)c(O)cc(O)c12 (centres undefined)	·	·	3.2µM*	·	·	·
CC(/C=N/NC(=O)c1nnn(-c2nonc2N)c1CN(C)C)=C\c1ccco1	-2%	0%	79µM*	-7%	-8%[11.6 µM]	20µM*
O=C(/C=C/Nc1ccc(S(=O)(=O)Nc2cnc3ccccc3n2)cc1)c1ccccc1	4%	-8%	-13%	-20%	-25%	33%
COc1cc(/C=C/c2nc3ccccc3s2)cc(OC)c1O	?	22µM*	-17%	?	-7%	152%
CC(C)(C)C1=CC(=O)C(=O)C(C(C)(C)C)=C1	71µM*	7%	-8%	-24%	-14%	6%
C#CCOCCOCCOCCNc1nc(N2CCN(C(=O)C(Cc3ccc(O)cc3)n3cc(C(N)CC(C)C)nn3)CC2)nc(N2CCN(C(=O)C(Cc3cc4ccccc4[nH]3)n3cc(C(N)C(C)CC)nn3)CC2)n1 (centres undefined)	·	50µM*	·	·	·	·
N#Cc1c(NC(=O)c2cc3nc(-c4ccc(Br)cc4)cc(C(F)(F)F)n3n2)sc2c1CCCC2	2%	-18%	1%[60.1 µM]	19%	·	-14%
CCC(Oc1ccc(C)cc1)C(=O)Nc1ccc(S(=O)(=O)Nc2cc(C)on2)cc1 (centres undefined)	-4%	?	1%	-2%	-3%	108%
N#Cc1ccc(OCC(=O)Nc2nc(-c3cccnc3)cs2)cc1	-2%	·	-20%	50µM*	-5%[11.6 µM]	?
CS(=O)(=O)c1ccc2nc(NC(=O)c3ccccc3)sc2c1	4%	-1%	-2%	-15%	-20%	112%
COc1ccc(OCCC(=O)Nc2ccccc2)cc1	-16%	1%	3%	-4%	6%	28%
Cc1cccc(NC(=O)Cn2nnc(-c3nc(-c4ccncc4)no3)c2N)c1	-3%	56µM*	3%	·	·	21%
O=C(c1ccc2c(=O)n3c(nc2c1)CCCCC3)N1CCN(C(c2ccccc2)c2ccccc2)CC1	-4%	24%	-3%	-14%	-20%	89µM*
COCCC(=O)N1CCc2c([nH]c3ccccc23)C1C(C)(C)C (centres undefined)	-3%	-11%	7%	-5%	3%	29%
Cc1cc(C)c(NC(=O)CN2C(=O)c3cccnc3Oc3ccc(C)cc32)c(C)c1	-5%	?	-2%[60.1 µM]	2%	·	89µM*

High-throughput results deposited in PubChem by National Center for Advancing Translational Sciences (NCATS).
